The record followed here is PubChem BioAssay.

In assay [1] the test system is TRPC4 beta (transient receptor potential cation channel C4), mouse. Kind of assay: activators of mouse TRPC4 channel, confirmation, cell-based, Fluo4 calcium, HEK293 TRPC4beta/mu-opioid, duplicates, 10 µM (AID 2426;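 active = fluorescence ratio normalized to control raised more than 50% in primary screen plus both repeat runs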). The settings on record: Fluo4 calcium fluorescence, at 10 µM; active compounds read high.
In assay [2] the test system is transient receptor potential cation channel C4 beta (TRPC4), mouse. Description: activators of mouse TRPC4 channel, confirmation, cell-based, second round, Fluo4, HEK293 TRPC4beta/mu-opioid, 1 µM (AID 2461;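 active = primary screen active and over 50% activation in each of two duplicate runs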). The settings on record: Fluo4 calcium fluorescence, at 1 µM; active compounds read high.
The subject of assay [3] is TRPC4 (transient receptor potential cation channel C4 beta), mouse. Description: positive allosteric modulators of mouse TRPC4, confirmation, cell-based, second round, Fluo-4, HEK293 TRPC4beta/mu-opioid, 1 µM (AID 2554;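 active = primary screen hit whose fluorescence ratio, in both repeats, exceeds the weak agonist control mean by 3 SD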). The following applies: DAMGO EC20, Fluo-4 calcium flux, at 1 µM; active compounds read high.
Assay [4] has as its system TRPC4 beta (transient receptor potential cation channel C4), mouse. Kind of assay: positive allosteric modulators of mouse TRPC4, confirmation, cell-based, Fluo-4, HEK293 TRPC4beta/mu-opioid (AID 2555;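 active = primary screen hit whose calcium fluorescence ratio, in both repeats, exceeds the weak agonist control mean by 3 SD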). The following applies: DAMGO EC20, Fluo-4 calcium flux, at 10 µM; active compounds read high.
The target of assay [5] is Short transient receptor potential channel 4 (Mus musculus) (UniProt Q9QUQ5). Kind of assay: inhibitors of mouse TRPC4 channel, confirmation, cell-based, Fluo4, HEK293 TRPC4beta/mu-opioid (AID 2636;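 active = calcium signal cut by more than 3 SD below the full-agonist control yet still positive, in both repeats and the earlier primary screen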). The settings on record: DAMGO, Fluo4 calcium flux, at 10 µM; active compounds read high.
Sequence of Short transient receptor potential channel 4 (Mus musculus) (Q9QUQ5 whole entry, looked up): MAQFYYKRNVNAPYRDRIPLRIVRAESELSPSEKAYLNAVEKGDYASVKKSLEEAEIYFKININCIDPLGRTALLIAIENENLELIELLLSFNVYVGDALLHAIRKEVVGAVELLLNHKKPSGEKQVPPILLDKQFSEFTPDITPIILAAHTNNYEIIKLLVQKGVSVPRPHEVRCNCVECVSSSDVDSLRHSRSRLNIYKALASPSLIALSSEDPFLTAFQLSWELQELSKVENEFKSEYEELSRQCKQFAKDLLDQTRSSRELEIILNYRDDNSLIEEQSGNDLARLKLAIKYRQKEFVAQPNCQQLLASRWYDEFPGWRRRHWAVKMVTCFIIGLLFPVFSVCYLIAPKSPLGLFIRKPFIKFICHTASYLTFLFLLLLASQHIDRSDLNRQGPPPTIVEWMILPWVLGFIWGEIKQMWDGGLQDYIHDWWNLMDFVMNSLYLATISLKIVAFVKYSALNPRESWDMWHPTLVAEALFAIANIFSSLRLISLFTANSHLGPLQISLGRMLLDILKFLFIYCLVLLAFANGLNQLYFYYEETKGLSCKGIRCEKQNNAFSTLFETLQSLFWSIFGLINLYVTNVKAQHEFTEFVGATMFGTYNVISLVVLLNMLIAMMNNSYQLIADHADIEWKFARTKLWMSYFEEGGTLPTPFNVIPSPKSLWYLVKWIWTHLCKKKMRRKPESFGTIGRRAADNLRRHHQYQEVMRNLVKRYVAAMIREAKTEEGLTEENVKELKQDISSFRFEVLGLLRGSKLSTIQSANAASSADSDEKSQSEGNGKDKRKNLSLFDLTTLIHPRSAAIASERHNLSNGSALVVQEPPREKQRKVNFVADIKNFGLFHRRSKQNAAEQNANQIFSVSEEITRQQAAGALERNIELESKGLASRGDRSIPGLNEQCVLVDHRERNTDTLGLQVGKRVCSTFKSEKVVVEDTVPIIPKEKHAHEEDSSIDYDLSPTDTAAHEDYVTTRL
For assay [6] the target is unchanged. Kind of assay: inhibitors of mouse TRPC4 channel, confirmation, cell-based, second round, Fluo4, HEK293 TRPC4beta/mu-opioid, 1 µM (AID 2637;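 active = calcium signal ratio cut to more than 3 SD under the fully stimulated control mean yet still positive, in both repeats and the primary screen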). The settings on record: Fluo4 calcium flux, DAMGO, at 1 µM; active compounds read high.
Assay [7] shares this target. Kind of assay: mouse TRPC4 channel activators, dose response, cell-based, HEK293 TRPC4/mu-opioid, Fluo-4 calcium (AID 434937).
The target is the same in assay [8]. Kind of assay: TRPC4 positive allosteric modulators, dose response, cell-based, HEK293 TRPC4/mu-opioid, Fluo-4 calcium, EC20 DAMGO (AID 434941;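 active = earlier screen potentiator hit that boosts the TRPC4 ion channel at some dose, with a dose response; inactive = no potentiation, no dose response, or not a prior hit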;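 also: calcium entry triggered by an EC20 dose of DAMGO at the co-expressed mu-opioid receptor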).
Assay [9] has the same target. Kind of assay: mouse TRPC4 channel inhibitors, dose response, cell-based, HEK293 TRPC4/mu-opioid, Fluo-4 calcium (AID 434942;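 active = primary screen inhibitor hit that blocks the TRPC4 channel at some tested dose, yielding a dose curve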).
Assay [10] has as its target Short transient receptor potential channel 6 (Mus musculus) (UniProt Q61143). Description: inhibition of mouse TRPC6 channel, confirmation, selectivity assay for TRPC4 inhibitor project, cell-based, HEK293, membrane potential dye, duplicate (AID 434948;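 active = active in primary screen and both duplicates, each dropping signal beyond three positive-control SD with fluorescence still positive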). The following applies: HEK293 TRPC6, membrane potential dye fluorescence, at 10 µM, stimulated with maximal-effect acetylcholine; active compounds read high.

The target is the same in assay [11]. Description: activation of mouse TRPC6 channel, confirmation, selectivity assay for TRPC4 activator project, cell-based, HEK293, membrane potential dye, duplicate (AID 434950;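 active = membrane potential signal rise above negative control mean plus 3 SD in both duplicates, also active in the earlier TRPC4 screen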). The following applies: HEK293 TRPC6, membrane potential fluorescence, at 10 µM; active compounds read high.
The target is the same in assay [12]. Kind of assay: TRPC6 potentiation by TRPC4 potentiator hits, confirmation, selectivity assay for TRPC4 potentiator project, HEK293 cells, membrane potential dye, duplicate (AID 434952;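 active = compound raising the membrane signal above positive-control mean plus 3 SD in both repeats, and a primary screen hit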). The settings on record: HEK293 TRPC6, membrane potential dye fluorescence, at 10 µM, maximal acetylcholine added after compound; active compounds read high.
In assay [13] the target is Short transient receptor potential channel 4 (Mus musculus) (UniProt Q9QUQ5). Description: calcium flux activators in TRPC4/5HT1a cells, counter-screen for TRPC4 activator project, cell-based, second counter screen, HEK293 TRPC4/5HT1a, Fluo-4 (AID 434977;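 active = calcium signal rise above buffer-control mean plus 5 SD in both duplicates, and also a hit in the primary screen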). The following applies: Fluo-4 calcium flux, at 10 µM; active compounds read high.
Assay [14] is described as follows: calcium flux inhibitors in TRPC4/5HT1a cells, confirmation, counter-screen for TRPC4 inhibitor project, cell-based, second counter screen, HEK293 TRPC4/5HT1a, Fluo-4 (AID 434978;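 active = primary screen active whose calcium signal fell more than 3 SD beyond the full-serotonin control mean in both duplicate plates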;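 as to outcome: serotonin given first at submaximal then at maximal dose after compound preincubation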). The following applies: Fluo-4 calcium flux, at 10 µM, serotonin added to trigger calcium flux; active compounds read high.
The test system of assay [15] is TRPC4 (mouse), co-expressed with 5HT1a in HEK293. Kind of assay: calcium flux potentiators in TRPC4/5HT1a cells, confirmation, counter-screen for TRPC4 potentiator project, cell-based, second counter screen, HEK293 TRPC4/5HT1a, Fluo-4 (AID 434979;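 active = signal rise over 3 SD above mean of control wells given weak agonist, in both repeats and first screen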). The settings on record: Fluo-4 calcium flux, at 10 µM, serotonin added at its EC20 dose; active compounds read high.
A short description of assay [16]: calcium flux activation in mu-opioid HEK293 cells, confirmation, counter-screen for TRPC4 activator project, cell-based, HEK293 mu-opioid receptor line (AID 449723;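 active = hit in primary screen, with calcium signal over 5 SD above buffer well mean in both duplicates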;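 also: counter screen cells carry the mu-opioid receptor alone and lack TRPC4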). The settings on record: Fluo-4 calcium fluorescence, at 10 µM; active compounds read high.
The nature of assay [17]: calcium flux enhancement in mu-opioid HEK293 cells, confirmation, counter-screen for TRPC4 allosteric potentiator project, cell-based, HEK293 mu-opioid receptor line (AID 449724;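 active = calcium signal rise more than 3 SD above the low-dose agonist control mean, in both duplicate plates and the primary screen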;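 also: HEK293 cells carrying mu-opioid receptor only with no TRPC4 channel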). The settings on record: Fluo-4 calcium flux, at 10 µM, compound added before EC20 DAMGO stimulus; active compounds read high.

For part of these data: Results with a measured potency or affinity are listed apart. Activity calls are given as the source filed them.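 The calls were made as follows, unless noted: active = primary screen activator hit with a dose response curve and TRPC4 channel activation at any tested dose; inactive = no activation, no dose response, or not a primary hit.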

Sequence of Short transient receptor potential channel 6 (Mus musculus) (Q61143 whole entry, looked up): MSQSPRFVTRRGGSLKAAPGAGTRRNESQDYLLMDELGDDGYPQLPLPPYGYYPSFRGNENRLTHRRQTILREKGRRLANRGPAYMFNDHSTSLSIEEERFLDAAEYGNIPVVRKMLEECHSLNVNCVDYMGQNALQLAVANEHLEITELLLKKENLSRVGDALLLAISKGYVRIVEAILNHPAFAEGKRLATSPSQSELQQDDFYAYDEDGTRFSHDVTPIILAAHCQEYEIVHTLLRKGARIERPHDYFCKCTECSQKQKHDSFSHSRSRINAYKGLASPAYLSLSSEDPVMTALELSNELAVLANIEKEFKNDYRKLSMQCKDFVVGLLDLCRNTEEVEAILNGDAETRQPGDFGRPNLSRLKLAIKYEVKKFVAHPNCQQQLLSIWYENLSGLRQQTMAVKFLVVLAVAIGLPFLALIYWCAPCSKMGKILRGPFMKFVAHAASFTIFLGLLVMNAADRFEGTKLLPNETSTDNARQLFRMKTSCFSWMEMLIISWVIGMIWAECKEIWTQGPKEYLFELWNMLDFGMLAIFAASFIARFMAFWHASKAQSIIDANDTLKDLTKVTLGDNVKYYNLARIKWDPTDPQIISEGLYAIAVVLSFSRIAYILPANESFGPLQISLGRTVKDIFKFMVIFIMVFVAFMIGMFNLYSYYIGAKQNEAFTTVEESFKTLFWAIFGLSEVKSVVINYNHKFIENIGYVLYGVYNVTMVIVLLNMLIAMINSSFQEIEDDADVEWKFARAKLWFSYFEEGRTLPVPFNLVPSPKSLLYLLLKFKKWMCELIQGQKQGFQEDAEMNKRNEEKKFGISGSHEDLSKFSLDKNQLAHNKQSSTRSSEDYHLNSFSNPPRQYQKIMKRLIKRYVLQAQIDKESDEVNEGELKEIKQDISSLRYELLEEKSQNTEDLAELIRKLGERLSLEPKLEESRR

Take `Clc1cccc2c3c([nH]c12)CCNC3`: the result in assay [1], in assay [2], in [3], in assay [5], in [6] and in [7] was inactive. Further, the result in assay [8], in assay [9], in assay [10], in [11], in [12] and in [13] was inactive. Besides, the outcome in assay [14], in assay [16] and in [17] was inactive. Besides, the results for the potentiation in assay [4] and in assay [15] were 38% (active) and 40.3% (active), respectively.

In the case of `COc1ccc(N2CCN(C3CCCCC3NS(=O)(=O)c3ccc(Cl)cc3)CC2)cc1` (stereo not given), the outcome in assay [1], in assay [2], in assay [3], in assay [4], in [5] and in assay [6] was inactive. The outcome in [7], in [8], in assay [9], in assay [10], in assay [11] and in assay [12] was inactive. The result in [13], in assay [14], in assay [16] and in [17] was inactive. The potentiation in [15] is 10.1% (active).

As to `Cc1noc(C)c1COC(=O)[C@@H](NC(=O)c1ccccc1Cl)C(C)C`, the result in assay [1], in [2], in assay [3], in assay [4], in assay [5] and in assay [6] was inactive. Also, the result in assay [7], in assay [8], in [9], in assay [10], in [11] and in assay [12] was inactive. For the same compound, the result in assay [13], in [14], in [15], in assay [16] and in assay [17] was inactive.

Consider `CSc1ccc(/C=N\NC(=O)CC(=O)NC(C)C)cc1`, for which the result in assay [1], in assay [2], in assay [3], in assay [4], in assay [5] and in assay [6] was inactive. In addition, the result in [7], in assay [8], in [9], in assay [10], in assay [11] and in assay [12] was inactive. For the same compound, the outcome in assay [13], in [14], in [15], in assay [16] and in assay [17] was inactive.

On to `O=[N+]([O-])c1cc([N+](=O)[O-])c2oc(-c3ccccc3)c(Br)c2c1O`, for which the result in [1], in assay [2], in assay [3], in assay [4], in assay [5] and in assay [6] was inactive. Also, the result in assay [7], in assay [8], in [9], in [10], in assay [11] and in assay [12] was inactive. Further, the outcome in [13], in assay [14], in assay [15], in [16] and in assay [17] was inactive.

As for `Cn1c(=O)c2c(nc(CN3CCc4ccccc4C3)n2Cc2ccc(F)cc2)n(C)c1=O`, the result in [1], in assay [2], in assay [3], in [4], in [5] and in [6] was inactive. Besides, the outcome in [7], in [8], in assay [9], in assay [10], in assay [11] and in assay [12] was inactive. The result in assay [13], in assay [14], in assay [16] and in assay [17] was inactive. Also, in [15], the potentiation is 59.5% (active).

On to `COC(=O)c1cc(N2CCN(C)CC2)nc2ccccc12`, for which the result in assay [1], in [2], in assay [3], in assay [4], in assay [5] and in assay [6] was inactive. Further, the outcome in assay [7], in assay [8], in assay [9], in [10], in assay [11] and in assay [12] was inactive. Further, the outcome in assay [13], in assay [14], in assay [15], in assay [16] and in assay [17] was inactive.

Consider `Cc1cc(C)cc(NC(=O)c2nnn(Cc3cc(C)ccc3C)c2N)c1`, for which the result in assay [1], in assay [2], in assay [3], in assay [5], in assay [6] and in assay [7] was inactive. The result in assay [8], in assay [9], in [10], in assay [11], in [12] and in assay [13] was inactive. Further, the outcome in assay [14], in assay [16] and in [17] was inactive. Moreover, the potentiation in assay [4] is 16% (active); in assay [15] it was 27.4% (active).

In the case of `CCc1ccc(OCC(=O)NC2CCCCC2)c(Br)c1`, the result in assay [1], in assay [2], in [3], in assay [5], in assay [6] and in [7] was inactive. For the same compound, the result in assay [8], in assay [9], in assay [10], in assay [11], in assay [12] and in [13] was inactive. Also, the outcome in assay [14], in assay [16] and in assay [17] was inactive. Also, the potentiation is 46% (active) in assay [4] and 135% (active) in [15].

In the case of `COc1ccc(CCn2c(=S)[nH]c3cc(C(=O)N4CCOCC4)ccc3c2=O)cc1OC`, the result in assay [1], in assay [2], in [3], in assay [4], in assay [5] and in assay [6] was inactive. In addition, the result in assay [7], in [8], in [9], in assay [10], in assay [11] and in assay [12] was inactive. The outcome in [13], in [14], in assay [15], in [16] and in assay [17] was inactive.

On to `Cc1ccc(-c2csc3ncnc(NCCN4CCOCC4)c23)cc1`, for which the outcome in [1], in assay [2], in assay [3], in assay [4], in assay [6] and in assay [7] was inactive. Moreover, the result in assay [8], in assay [9], in [10], in [11], in [12] and in assay [13] was inactive. For the same compound, the outcome in assay [15], in assay [16] and in [17] was inactive. For the same compound, the inhibition in assay [5] is 76% (active); in assay [14], 32.6% (active).

Take `CNC(=S)NNC(=O)c1cccn(Cc2cccc(C(F)(F)F)c2)c1=O`: the outcome in assay [1], in [2], in assay [3], in [5], in assay [6] and in [7] was inactive. For the same compound, the outcome in assay [8], in assay [9], in assay [10], in [11], in assay [12] and in [13] was inactive. In addition, the outcome in assay [14], in assay [15], in assay [16] and in assay [17] was inactive. Also, in assay [4], the potentiation is 14% (active).

Take `C=CCn1c(SCCN2CCCCC2)nc2c1c(=O)[nH]c(=O)n2C`: the outcome in [1], in [2], in [5], in assay [6], in assay [7] and in assay [8] was inactive. In addition, the outcome in [9], in assay [10], in assay [11], in [12], in assay [13] and in assay [14] was inactive. Moreover, the outcome in assay [16] and in assay [17] was inactive. For the same compound, the values for the potentiation in [3], in [4] and in [15] were 27% (active), 16% (active) and 20% (active), respectively.

Take `O=[N+]([O-])c1c(Nc2cccc(O)c2)cc(Cl)c2nonc12`: the result in [1], in [2], in assay [3], in [4], in assay [5] and in assay [6] was inactive. The result in assay [7], in assay [8], in [9], in assay [10], in assay [11] and in assay [12] was inactive. Also, the result in [13], in assay [14], in [15], in [16] and in assay [17] was inactive.

`C=CCn1c(SCCN2CCOCC2)nc2c1c(=O)[nH]c(=O)n2C`: the result in assay [1], in assay [2], in assay [3], in assay [4], in assay [5] and in assay [6] was inactive. The result in assay [7], in [8], in assay [9], in assay [10], in assay [11] and in assay [12] was inactive. Also, the outcome in assay [13], in assay [14], in assay [16] and in assay [17] was inactive. In [15], the potentiation is 35.7% (active).
